Bioassay records as filed in PubChem BioAssay.
MOR-DOR ag: OPRM1-OPRD1 heterodimerization agonism; P35372+P41143; cells, luminescence; activation, % at 9.3 µM; hit rate 0.3% among 340,000;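 also: 0% = vehicle-treated cells and 100% = reference agonist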
HTR5A ag ctr: HTR5A agonism, opioid heterodimer counter-screen. P47898. HTR5A agonist assay, luminescence, cell-based. activation, % at 9.3 µM. hit rate 0.61% among 340,000. AID 504692; in the data active = activation mostly above about 9.5%, no sharp cut-off; inactive = mostly below about 7.6%;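 also: 0% = cells with vehicle only and 100% = reference agonist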
MOR-DOR inv ag: mu-delta opioid heterodimer inverse agonism; P35372+P41143; inhibition, % at 9.3 µM; hit rate 0.21% among 340,000; cell-based MOR-DOR heterodimer luminescence; in the data active = inhibition above about 22%, passing the limit was not always enough;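 also: 0% = cells with DMSO and 100% = wells without cells with DMSO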
HTR5A inv ag: inverse agonist of human HTR5A in OPRM1-OPRD1 counter-screen; P47898; HTR5A cell line, luminescence, inverse agonism; inhibition, % at 9.3 µM; hit rate 0.083% among 340,000; AID 504634; in the data active = inhibition mostly above about 23%, no sharp cut-off; inactive = mostly below about 18%;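 also: 0% = cells with DMSO and 100% = no-cell wells with DMSO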
MOR-DOR ag conf: confirmation of human OPRM1-OPRD1 heterodimerization agonists. cells, MOR-DOR heterodimerization, luminescence complementation. hit rate 45% among 830. AID 504904. shares compounds with MOR-DOR ag. activation, % at 9.3 µM;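 also: 0% = vehicle-treated cells and 100% = reference agonist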
HTR5A ag ctr2: counter-screen for OPRM1-OPRD1 agonists: human HTR5A agonism; shares compounds with MOR-DOR ag; HTR5A agonist counterscreen, cell luminescence; activation, % at 9.3 µM; hit rate 8% among 830; in the data active = activation above about 17%;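 also: 0% = vehicle-treated cells and 100% = reference agonist response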
Starred values were filed as active, the others as inactive; i = inactive; / = no result shown. Shown are actives, neighbours in structure and some others; about 1.1% of the full set was active somewhere. Rule as the data show it, unless noted: active = activation above about 18%; inactive = the rest.

SMILES	MOR-DOR ag	HTR5A ag ctr	MOR-DOR inv ag	HTR5A inv ag	MOR-DOR ag conf	HTR5A ag ctr2
CCN1C(c2ccccc2)=C(c2ccccc2)S/C1=C\C=C1/SC(=S)N(C)C1=O	137*	13	i	-16	13	6
CC1CCN(CC(=O)N2CCCc3c2c(=O)oc2ccc(OCc4ccccc4)cc32)CC1	27*	13*	-160	23	32*	-4
COc1ccc(C(CNC(=O)c2ccc(S(=O)(=O)N(C)C)cc2)N(C)C)cc1 (stereo not given)	95*	-3	i	9	105*	0
CC(NC(=O)c1ccc2ccccc2n1)c1ccccc1 (stereo not given)	0	5	-2	-53	/	/
O=C1CCc2cc(S(=O)(=O)NCCc3ccc(Cl)cc3)cc3c2N1CC3	-1	3	8	13	/	/
CN(C)C(CNC(=O)c1cc(S(=O)(=O)N(C)c2ccccc2)ccc1Cl)c1ccccc1 (stereo not given)	-1	6	4	-17	/	/
COc1ccc(CNC[C@@H](CCCCN(C)Cc2ccc(OC)cc2)N2C[C@H](c3ccccc3)N(CCc3ccc(Cl)c(Cl)c3)C(=O)C2=O)cc1	81*	21*	-473	-57	127*	33*
O=C(Nc1ccccc1)C1CCCN(C(=O)c2ccc(F)cc2)C1 (stereo not given)	-4	4	15	-10	/	/
Nc1ccc2c(c1)C(=O)C(=O)c1ccccc1-2	25*	4	-125	-11	0	1
O=C1C(Nc2ccc(O)cc2)=C/C(=N/S(=O)(=O)c2cccs2)c2ccccc21	24*	5	-123	25	0	0
CCOc1cc(C2c3c(oc4ccccc4c3=O)C(=O)N2c2nccs2)ccc1O (stereo not given)	24*	-4	-125	-32	1	2
CCOc1cc(CNC2CCCC2)c(Cl)cc1OCC(=O)Nc1ccccc1	2	0	-10	-38	/	/
COc1ccc(C(CNC(=O)Cc2ccc3ccccc3c2)N(C)C)cc1 (stereo not given)	37*	7	-296	-20	0	-1
Cc1ccc(-c2cc(C(=O)Nc3ccncc3)c3ccccc3n2)cc1	28*	12	-153	-31	18	15
N#CCC(=O)Nc1ccc(C(=O)OCC(=O)C23CC4CC(CC(C4)C2)C3)cc1	2	1	-10	-19	/	/
CCc1ccccc1NC(=O)CC(c1ccc(OC)cc1)n1cccc1 (stereo not given)	-2	0	9	-10	/	/
Cn1c(CN2CCN(c3cccc(Cl)c3)CC2)nc2ccccc21	29*	3	-141	11	124*	2
CN(C)C(CNC(=S)Nc1ccccc1Cl)c1cccnc1 (stereo not given)	407*	0	i	5	387*	-2
CCOC(=O)C1=C(C)N(CCCC(=O)O)C(=O)NC1c1ccccc1OS(=O)(=O)c1ccccc1[N+](=O)[O-] (stereo not given)	56*	3	-324	-8	10	9
CN1C2C=C(N(CCc3ccccc3)C(=O)c3ccc(Cl)cc3)CC1CC2 (stereo not given)	73*	1	-377	5	89*	-4
C=CC[C@H](CC(=O)OC(C)(C)C)C(=O)OC[C@@H]1CCCN1C(=O)[C@@H](CC=C)CC(=O)N[C@H](CO)Cc1ccccc1	-1	-2	7	-30	/	/
Cc1nnc(Nc2ccc(Cl)c(C(F)(F)F)c2)[nH]c1=O	-3	0	18	1	/	/
Oc1ccccc1N1CCN(C(c2ccccc2)c2ccccc2)CC1	27*	10	-171	-29	23*	-2
OC(CNCCc1ccccc1)COc1ccc(OCC(O)CNCCc2ccccc2)cc1 (stereo not given)	-1	-3	7	2	/	/
CC(=O)N(/N=C1/C(=O)Nc2ccccc21)c1ccccc1	2	0	-12	-1	/	/
SMILES	MOR-DOR ag	HTR5A ag ctr	MOR-DOR inv ag	HTR5A inv ag	MOR-DOR ag conf	HTR5A ag ctr2
Cc1nc(NC(=O)COC(=O)CNC(=O)c2ccco2)c(Cl)cc1Cl	-2	2	9	-6	/	/
CN(C)C(CNC(=O)c1cnc(Cl)c(Cl)c1)c1ccccc1 (stereo not given)	353*	-1	i	3	374*	0
CN(C)C(CNC(=S)Nc1cccc(Cl)c1)c1cccnc1 (stereo not given)	324*	1	i	18	331*	5
CCCCC(=O)Nc1ccc(Br)cc1C(=O)O	-1	3	4	4	/	/
COc1cccc(CN(C(=O)Cn2nnc(-c3ccccc3F)n2)C(C(=O)NC(C)(C)C)c2ccncc2)c1 (stereo not given)	3	-2	-15	5	/	/
CCOC(=O)C1CCCN(C(=O)COc2ccc(C(=O)c3ccccc3)cc2)C1 (stereo not given)	-1	0	4	2	/	/
O=C(Nc1ccccc1N1CCOCC1)c1ccc2nc[nH]c2c1	19*	2	-88	-5	16	2
